The results in this text go back to PubChem BioAssay AID488969 (Vanderbilt High Throughput Screening Facility, 2010).

The full ranking holds about 110,000 compounds; the median of “z-score” is about -0.1, and the highest 2% start at about 2. This is one part of a sample in which the highest values are shown more often than they occur. Activity calls are given as the source filed them.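 Rule for the calls: active = z-score in the third read window above 3 or below -3; inactive = the rest.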

For this test, the target named is Metabotropic glutamate receptor 8 (Rattus norvegicus) (UniProt P70579). Nature of the test: rat mGluR8 modulators via GIRK flux, primary screen, cell-based, thallium flux, HTS (AID 488969). Conditions: HEK293 rat mGluR8, GIRK (G protein-gated inwardly rectifying potassium channel) thallium flux, FluoZin2; at 10 µM; stronger effect = higher value; submaximal glutamate (EC20) added with thallium.
Chain of Metabotropic glutamate receptor 8 (Rattus norvegicus) (P70579 whole entry, looked up): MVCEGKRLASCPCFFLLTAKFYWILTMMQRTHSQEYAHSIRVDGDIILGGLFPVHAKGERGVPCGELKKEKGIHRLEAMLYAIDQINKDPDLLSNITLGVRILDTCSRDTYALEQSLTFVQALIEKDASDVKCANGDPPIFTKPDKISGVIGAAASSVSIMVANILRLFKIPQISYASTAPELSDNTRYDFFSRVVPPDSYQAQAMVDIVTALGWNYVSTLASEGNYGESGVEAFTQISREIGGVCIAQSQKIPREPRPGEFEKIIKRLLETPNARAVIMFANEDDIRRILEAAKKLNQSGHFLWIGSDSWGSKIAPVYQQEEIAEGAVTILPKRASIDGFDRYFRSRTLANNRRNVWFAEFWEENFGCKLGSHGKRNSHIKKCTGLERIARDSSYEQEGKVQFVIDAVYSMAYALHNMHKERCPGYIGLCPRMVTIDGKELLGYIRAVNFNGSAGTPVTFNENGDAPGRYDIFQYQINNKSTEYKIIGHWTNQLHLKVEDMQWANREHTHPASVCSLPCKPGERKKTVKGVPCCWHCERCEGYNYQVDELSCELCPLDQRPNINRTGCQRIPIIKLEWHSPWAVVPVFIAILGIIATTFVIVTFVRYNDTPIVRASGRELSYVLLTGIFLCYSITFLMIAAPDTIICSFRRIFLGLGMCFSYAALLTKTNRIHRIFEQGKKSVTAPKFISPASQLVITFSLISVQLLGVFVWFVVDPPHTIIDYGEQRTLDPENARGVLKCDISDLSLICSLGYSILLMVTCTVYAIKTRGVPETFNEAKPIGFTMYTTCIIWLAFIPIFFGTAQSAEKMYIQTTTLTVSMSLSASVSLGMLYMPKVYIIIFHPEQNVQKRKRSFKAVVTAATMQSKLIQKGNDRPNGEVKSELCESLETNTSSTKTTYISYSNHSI
The compound `COC(=O)N/N=C/c1ccc(OCCSc2ccc(Cl)cc2)c(OC)c1` came in with a z-score of 0.427.
`O=S(=O)(c1ccc(NC(=S)Nc2ccc3c(c2)OCO3)cc1)N1CCOCC1` registered a z-score of 0.154.
The figure for `COc1cc(CNC2CCCC2)cc(Cl)c1OCc1ccc(F)cc1` is -0.271.
The figure for `CCCCNC(=S)N/N=C1\C(=O)c2cccc3cccc1c23` is 3.16 (active); for `Cc1cccc(C)c1N1CCc2cn[nH]c21` it is -0.273.
The figure for `Cc1cc(C)nc(N2CCCC(C(=O)NCCc3ccc(F)cc3)C2)n1` (stereo not drawn) is 3.52 (active); for `CCCCOC(=O)c1ccc(NC(=S)NC(=O)c2c(Cl)cnn2C)cc1` it is 11.2 (active).
`O=S1(=O)CC(NCc2ccccc2)C(Nc2ccccc2)C1` (stereo not drawn) yielded a z-score of 2.43.
Take `CNCCCOc1ccc(C(C)(C)c2ccccc2)cc1`: the z-score is 0.32.
In the case of `Cc1cc([N+](=O)[O-])c(C(C)(C)C)cc1N`, the z-score is 1.32.
The figure for `CC(=O)c1ccc(NC(=O)C2CCCN2S(=O)(=O)c2cccc3cccnc23)cc1` (stereo not drawn) is -0.24; for `Cc1ccc2cc(CN(CCN3CCCC3)C(=O)Nc3ccccc3)c(=O)[nH]c2c1C` it is -0.236.
In turn, `CCn1cnc2cc(NCc3nc4ccccc4n3Cc3ccccc3)ccc21` gave a z-score of -0.34.
The figure for `CCOc1ccc(Nc2ncnc3c2cnn3Cc2ccccc2)cc1` is 2.26.
With `Cc1ccc(-n2nnnc2SC(C)C(=O)NCC(=O)Nc2ccc(F)c(F)c2F)c(C)c1` (stereo not drawn), the z-score is -0.287.
`O=C(O/N=C/c1ccc2c(c1)OCO2)c1ccccc1Cl` showed a z-score of 0.0816.
The figure for `O=C(c1ccc(Cl)c([N+](=O)[O-])c1)N1CCN(c2ccccn2)CC1` is -0.0404; for `O=C(NNC(=O)c1sc2cccc(Cl)c2c1Cl)Nc1ccccc1` it is -0.00877; for `COc1ccc(CCCc2nnc(SCC(=O)Nc3nc(C)cs3)n2C)cc1` it is 0.338.
`O=S(=O)(c1ccccc1Cl)N1CCCC1c1nc(-c2ccc(Cl)cc2)no1` (stereo not drawn) registered a z-score of 0.14.
Regarding `O=C(NCc1ccccn1)c1c(Cl)cccc1Cl`, the z-score is 0.0849.
With `O=C(Nc1ccc2oc(-c3ccncc3)nc2c1)c1cccs1`, the z-score came out at -1.18.
The figure for `CCOCCCNC(=O)C(NC(=O)CC1NC(=O)NC1=O)c1ccc(Cl)cc1` (stereo not drawn) is -0.134.
The figure for `CCCCN(CCCC)S(=O)(=O)c1ccc2[nH]c(=O)[nH]c2c1` is -0.144.
`CC(CCc1ccccc1)NC(=O)C(Cc1ccccc1)NS(=O)(=O)c1cccs1` (stereo not drawn) returned a z-score of -0.446.
The figure for `CCCOc1ccc(C(=O)N2CCN(c3ccc(N)cc3Cl)CC2)cc1` is -0.235; for `O=C1CC(C(=O)Nc2ccc(Br)cc2)C2(CCCC2)O1` (stereo not drawn) it is 2.34.
In turn, `COC(=O)Nc1ccc(OC)c(OC)c1` registered a z-score of 0.503.
Turning to `COc1ccc2nc(NC(=O)CSc3nnc(N)s3)sc2c1`, the z-score was 0.075.
The figure for `CC(C(=O)Nc1sc2c(c1C(=O)NCC1CCCO1)CCC2)N1C(=O)c2ccccc2C1=O` (stereo not drawn) is -1; for `COc1cc(CNCCc2c[nH]c3ccccc23)ccc1OCc1ccc(F)cc1` it is 3.41 (active).
The figure for `CC(C)Cc1nc(N2CCOCC2)c(C#N)c2c1COC(C)(C)C2` is 2.42.
The figure for `S=C(NCc1ccccc1)NCc1ccc2c(c1)OCO2` is 1.86; for `COc1cc(C(=O)OCC(=O)c2c[nH]c3ccccc23)ccc1OCC(=O)N1CCOCC1` it is 0.0746; for `Cc1cc(C(=O)CSc2nnc(-c3ccccc3)n2C)c(C)n1C` it is -0.546.
As for `CCn1c(SCC(=O)c2ccc(NC(C)=O)c(OC)c2)nnc1-c1ccc(NS(C)(=O)=O)cc1`, the z-score is -0.0548.
The figure for `Cc1nnc(N(Cc2ccccc2)C(=O)c2cnccn2)s1` is 0.0216; for `Cc1ccc(NC(=O)CCn2cnc3cc(C)c(C)cc32)cc1` it is -0.642.
Compound `O=C(NS(=O)(=O)c1ccccc1)c1ccccc1O` gave a z-score of 0.0922.
As for `COC(=O)c1cc(=O)n(CCc2ccc(OC)cc2)c(=Nc2ccc(F)c(Cl)c2)s1`, the z-score is 9.49 (active).
The figure for `Cc1ccc(NC(=O)CSc2nnc(-c3ccncc3)n2C)cc1C` is -0.215.
The figure for `Cc1cc(N2CCOCC2)nc2ccc(NC(=O)CCC(=O)N3CCC(C)CC3)cc12` is 0.27; for `COc1cccc(/C=N/n2c(-c3cccs3)n[nH]c2=S)c1` it is 3.25 (active); for `O=C(NC(=S)Nn1cnc2c(cnn2-c2ccccc2)c1=O)c1ccccc1` it is -0.101.
In turn, `Cc1ccccc1-c1noc(-c2ccc(Cl)cc2)n1` gave a z-score of -0.0855.
The figure for `N=c1c2c(-c3ccccc3)c(-c3ccccc3)n(Cc3ccco3)c2ncn1Cc1ccccc1` is 0.528; for `CC(C)(C)c1ccc(C(=O)NC(=S)Nc2nc3c(s2)CCCC3)cc1` it is 1.95.
The figure for `O=Cc1cn(CC(=O)N2CCOCC2)c2ccccc12` is -0.773.
Turning to `Cc1cc(C)cc(OCC(=O)N2N=C(C(F)(F)F)CC2(O)C(C)(C)C)c1` (stereo not drawn), the z-score is 4.9 (active).
The figure for `O=C(CCSCCC(=O)NCc1ccco1)NCc1ccco1` is -0.212.
Take `Cc1sc2nc(CN3CCCC3)nc(N3CCN(S(=O)(=O)c4cccs4)CC3)c2c1C`: the z-score was 4.12 (active).
Take `CCOC(=O)c1ccc(CNCc2ccc(C)cc2)cc1`: the z-score is 0.302.
The figure for `O=C(CN1CCN(c2cccc(C(F)(F)F)c2)CC1)Nc1cccc(C(F)(F)F)c1` is 1; for `O=C(Nc1cccnc1)Nc1ccccc1Cl` it is 0.0762; for `O=C(NNC(=S)Nc1ccc(F)cc1)c1ccccc1OC(F)F` it is -0.00644.
The figure for `CCOC(=O)c1c(NC(=O)C2C3C=CC(C3)C2C(=O)O)sc2c1CCC(CC)C2` (stereo not drawn) is 3.71 (active); for `CCn1nnc(NC(=O)c2cccnc2Cl)n1` it is -0.48.
The figure for `Cc1ccccc1C(=O)NC(=S)Nc1ccc(S(=O)(=O)N(C)c2ccccc2)cc1` is 1.07; for `CON(c1nc(Cl)nc(N(C)C)n1)S(=O)(=O)c1ccccc1Cl` it is 2.79.
As to `COc1ccc(NS(=O)(=O)c2c(C)n(C)c(=O)n(C)c2=O)cc1OC`, the z-score is -0.0428.
Compound `C/C(=N\OCC(=O)Nc1ccc(F)c(F)c1F)c1cc2ccccc2o1` yielded a z-score of -1.92.
The figure for `Cc1ccccc1Cn1cc(NC(=O)c2nc3ncccn3n2)cn1` is 2.77; for `COc1cc(OC)cc(-c2nnc(Nc3nc4c(F)cccc4s3)o2)c1` it is 9.94 (active); for `CCn1c(SCc2ccc(C#N)cc2)nnc1-c1cccc(Cl)c1` it is -0.177.
The figure for `CCC1CCCCN1c1cc(C)nc2cc(-c3cccc(C)c3)nn12` (stereo not drawn) is -0.0418; for `CN(C)S(=O)(=O)c1cccc(NC(=O)COc2cccc(C#N)c2)c1` it is 3.82 (active); for `O=C(Nc1nccs1)C1C2/C=C\CCCCC21` (stereo not drawn) it is 0.175.
`Cc1ccc(C(=O)Nc2ccc(S(=O)(=O)NCc3ccco3)cc2)cc1`: the z-score was 0.0377.
`COCCCNC(=S)N1CCN(C(=O)c2ccco2)CC1`: the z-score was -0.034.
`Nc1nc(SCC(=O)NCCCO)nc2sc3c(c12)CCC3` returned a z-score of 1.08.
Take `OC(CSc1ccccc1Cl)CN1CCN(c2ccc(F)cc2)CC1` (stereo not drawn): the z-score is -0.618.
The figure for `COc1ccc(Br)cc1CNC(=O)C1CCN(S(=O)(=O)N2CCCCC2)CC1` is -0.52.
The figure for `COc1cc(OC)cc(C(=O)NC(=S)N2CCN(c3ccc(C(F)(F)F)cc3[N+](=O)[O-])CC2)c1` is 4.05 (active); for `Cc1cc(-c2n[nH]c(=S)n2/N=C/c2sccc2C)n[nH]1` it is -0.362.
For the compound `Cc1nc2oc3ccccc3c(=O)c2c(=O)n1Cc1ccccc1`, the z-score is 1.14.
The figure for `CCOc1ccc2cc(C(=O)c3ccccc3)c(=O)oc2c1` is -0.201; for `C1=C(CCNc2nnnn2-c2ccccc2)CCCC1` it is -0.26; for `Cc1ccc(Cn2c(SCC(=O)N3CC(=O)Nc4ccccc43)nc3ccccc3c2=O)cc1` it is 1.31.
The figure for `CC(C)c1ccc(OCC(=O)NC(=S)Nc2ccc3c4c(cccc24)CC3)cc1` is 1.27; for `Cc1ccccc1-n1c(SCc2csc(Nc3ccccc3)n2)nnc1-c1cccnc1` it is -0.897.
Compound `CCOC(=O)Cc1csc(NC(=O)CSc2nnc(C(C)C)n2CC)n1` returned a z-score of 0.0208.
In turn, `CO/N=C/c1ccc(Sc2ccccc2)c([N+](=O)[O-])c1` displayed a z-score of -0.0163.
Regarding `CC(C)Cn1c(N)c(C(=O)CSc2ccccc2)c(=O)n(C)c1=O`, the z-score was -0.216.
With `CCc1ccc(N2C(=O)C(Cl)=C(N3CCOCC3)C2=O)cc1`, the z-score is -0.428.
The figure for `O=C(NCC1CCN(c2ccc(S(=O)(=O)N3CCOCC3)cc2)CC1)c1cccc(Cl)c1` is 0.0384; for `CN1C(=O)c2ccccc2C(C(=O)NCC2CCCO2)C1c1c[nH]c2ccccc12` (stereo not drawn) it is -1.14.
Regarding `Nc1ncnc2c1ncn2CCNCCc1ccccc1`, the z-score is -0.981.
The figure for `CC1=C(n2nnc3ccccc32)C(c2ccccc2)C(C#N)=C(N)O1` (stereo not drawn) is 3.38 (active); for `Cc1ccc2nc3sc(C(=O)Nc4c(C)[nH]c(=O)[nH]c4=O)c(N)c3cc2c1` it is -0.158; for `Cc1ccc(S(=O)(=O)N2CCN(C(=O)CN3C(=O)NC4(CCOc5ccccc54)C3=O)CC2)cc1` (stereo not drawn) it is 0.106.
The figure for `COc1ccc2[nH]c3c(Cl)ncnc3c2c1` is -0.502.
In the case of `COc1cc(-c2nnc(-c3cc(OC)c(OC)c(OC)c3)o2)cc(OC)c1OC`, the z-score was determined as -1.02.
Consider `Cn1c(NC(=O)Cc2cccs2)cc(=O)n(C)c1=O`, for which the z-score is 0.422.
In turn, `CC1(C)CC(=O)N(CC(=O)NCc2ccccc2)c2ccccc2S1(=O)=O` returned a z-score of -0.409.
In turn, `CCOC(=O)N1CCC(N2C(=O)c3ccccc3C2Nc2c(C)cccc2C)CC1` (stereo not drawn) registered a z-score of -0.177.
The figure for `Cc1ccc(OCCSc2nnc(-c3ccncc3)n2C)cc1` is -0.157; for `O=c1c2ccccc2[nH]c(=S)n1CCN1CCN(Cc2ccccc2)CC1` it is 7.91 (active).
In turn, `CC(C)CCn1c(Oc2ccccc2Cl)nc2c1c(=O)n(C)c(=O)n2C` displayed a z-score of -0.1.
The figure for `CN(c1ccc([N+](=O)[O-])cc1C(=O)Nc1ccccc1)C1CCCCC1` is -0.377; for `CCc1ccc(-n2cc(-c3ccc([N+](=O)[O-])cc3)[nH]c2=S)cc1` it is 0.69; for `Cc1noc(/C=C/N(C)C)c1S(=O)(=O)N1CCCC(C(=O)NCCC2=CCCCC2)C1` (stereo not drawn) it is -0.237.
The figure for `Cc1ccc(SCCNC(=O)c2ccccc2C)cc1` is -0.0405; for `Cc1ccc(S(=O)(=O)N2CCCCC2)cc1NC(=O)COC(=O)C1CC2C=CC1C2` (stereo not drawn) it is 2.38; for `CCOC(=O)c1c(NC(=S)Nc2ccc(OC)cc2)sc2c1CCC2` it is 0.905.
The figure for `COC(=O)c1ccc(NS(=O)(=O)c2ccc(SC)cc2)cc1` is 5.24 (active); for `O=c1c2[nH]c3ccccc3c2ncn1C1CCCCC1` it is 0.256; for `CCOC(=O)Cc1csc(NC(=O)CC)n1` it is 1.77.
`CCOc1[nH]n(-c2ccc(Cl)cc2)c(=O)c1C=Nc1ccc(C)cc1` displayed a z-score of -0.176.
